# Experimental data reported in the supplement of paper PMC9177965.
# System: HT29 RNF43 G659fs (RNF43 659mut, CRISPR-edited)
# Test: cell viability activity relative to DMSO (negative = inhibition); higher = more viable cells (less growth inhibition)
# Conditions: 5 µM; 96 h
# Protocol: (§1)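 Broad Repurposing Library primary screen at a single dose of 5 uM. HT29 sg-Ctrl and HT29 RNF43 G659fs CRISPR-edited isogenic cells were seeded at 2500 cells/well in 384-well plates in duplicate and treated for 96 h. Viability was read by CellTiter-Glo and reported as % activity relative to DMSO, with MG132 as the positive control (negative = growth inhibition).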
row,SMILES,cell viability activity [%]
1,CN1CC[C@@H](c2c(O)cc(O)c3c(=O)cc(-c4ccccc4Cl)oc23)[C@@H]1CO,-90.1
2,O=C(CCCCCCNC(=O)c1cnc(N(c2ccccc2)c2ccccc2)nc1)NO,-34.4
3,CCN(CC)CCNC(=O)c1c(C)[nH]c(/C=C2\C(=O)Nc3ccc(F)cc32)c1C,-99.7
4,CC(C)(C)c1nc(-c2cccc(NS(=O)(=O)c3c(F)cccc3F)c2F)c(-c2ccnc(N)n2)s1,-69.4
5,OC1(c2ccc(Cl)c(C(F)(F)F)c2)CCN(CCCC(c2ccc(F)cc2)c2ccc(F)cc2)CC1,-83
6,C[C@@H](NCCCc1cccc(C(F)(F)F)c1)c1cccc2ccccc12,-78.1
7,CN(C)CCCC(=O)Nc1ccc(C(=O)Nc2cccc(Nc3ncc(Cl)c(-c4c[nH]c5ccccc45)n3)c2)cc1,-70.8
8,O=C1NC(=O)[C@@H](c2cn3c4c(cccc24)CCC3)[C@@H]1c1c[nH]c2ccccc12,-50.8
9,COc1ccc(NC(=O)c2ccc(-c3ccc(-c4noc(C)n4)cc3C)cc2)cc1N1CCN(C)CC1,-61
10,C=CC(=O)Nc1cc2c(Nc3ccc(F)c(Cl)c3)ncnc2cc1C#CC(C)(C)N1CCN(C)CC1,-94.8
11,CC1(C)CC[C@]2(C(=O)O)CC[C@]3(C)[C@H](C(=O)C=C4[C@@]5(C)C=C(C#N)C(=O)C(C)(C)[C@@H]5CC[C@]43C)[C@@H]2C1,-88.2
12,O=C(NOCC1CC1)c1ccc(F)c(F)c1Nc1ccc(I)cc1Cl,-66.2
13,Cc1ncc(-c2ccnc(Nc3ccc(S(C)(=O)=O)cc3)n2)n1C(C)C,-91.5
14,Oc1c(Cl)cc(Cl)c(Cl)c1Cc1c(O)c(Cl)cc(Cl)c1Cl,-49
15,Cn1cc(-c2[nH]c3cc(NC(=O)[C@H](N)C4CCCCC4)cc4c3c2C=NNC4=O)cn1,-54.9
16,CCN(CC)CC1CCN(c2ncc3ncnc(Nc4ccc(F)c(Cl)c4)c3n2)CC1,-37.1
17,COc1ccc(/C=C\c2cc(OC)c(OC)c(OC)c2)cc1O,-64.6
18,CNC(=O)Nc1ccc(-c2nc(N3CC4CCC(C3)O4)c3cnn(C4CCC5(CC4)OCCO5)c3n2)cc1,-50.9
19,CC(C)C[C@H](NC(=O)[C@H](Cc1ccccc1)NC(=O)c1cnccn1)B(O)O,-94.1
20,Clc1ccccc1CNCC1CCC(CNCc2ccccc2Cl)CC1 (stereo not given),-26.3
21,COC[C@H](NC(=O)c1cnc(C)s1)C(=O)N[C@@H](COC)C(=O)N[C@@H](Cc1ccccc1)C(=O)[C@@]1(C)CO1,-95.3
22,COCC[n+]1c2c(n(Cc3cnccn3)c1C)C(=O)c1ccccc1C2=O,-96.6
23,COc1ccc(-c2cc3nccn3c(Nc3ncccc3C(N)=O)n2)cc1OC,-27.9

# System: HT29 sg-Ctrl (RNF43 wildtype)
# Test: as above
# Conditions: 5 µM; 96 h
# Protocol: as §1
row,SMILES,cell viability activity [%]
1,CN(C)C(=O)C(CCN1CCC(O)(c2ccc(Cl)cc2)CC1)(c1ccccc1)c1ccccc1,-75.2
2,CCCCc1ccc2[nH]c(NC(=O)OC)nc2c1,-76.7
3,NS(=O)(=O)OC[C@@H]1C[C@@H](n2ccc3c(N[C@H]4CCc5ccccc54)ncnc32)C[C@@H]1O,-63.2
4,CC1(C)CC(=O)c2c(C(F)(F)F)nn(-c3ccc(C(N)=O)c(N[C@H]4CC[C@H](O)CC4)c3)c2C1,-78.4
5,CC[C@H](CC#N)OC(=O)N[C@@H](C)c1cccc(NC(=O)Nc2ccc(-c3cnco3)c(OC)c2)c1,-55.9
6,COc1ccc(NC(=O)c2ccc(-c3ccc(-c4noc(C)n4)cc3C)cc2)cc1OCCN(C)C,-90.6
7,c1ccc2c(CCNc3ccc(Nc4ccncc4)cc3)c[nH]c2c1,-90.3
8,Cc1ccc(-n2nc(C(C)(C)C)cc2NC(=O)NCc2cc(F)ccc2Oc2ccc3c(cnn3CCO)c2)cc1,-42.9
9,CN(Cc1cnc2nc(N)nc(N)c2n1)c1ccc(C(=O)N[C@@H](CCC(=O)O)C(=O)O)cc1,-66
10,CC(C)(N)c1cc(C(=O)N[C@@H]2CCc3ccc(Oc4ccnc5c4CCC(=O)N5)cc3C2)cc(C(F)(F)F)c1,-59.3
11,COCCN1CCN(Cc2ccc(-c3n[nH]c4c3C(=O)c3c(NC(=O)NN5CCOCC5)cccc3-4)cc2)CC1,-79.4
12,CCCCCC(O)c1cccc(OCc2ccc3ccccc3n2)c1 (stereo not given),-64
13,Cc1cc(Nc2cc(N3CCN(C)CC3)nc(/C=C/c3ccccc3)n2)n[nH]1,-75.7
14,CC(C)C[C@H](NC(=O)CNC(=O)c1cc(Cl)ccc1Cl)B(O)O,-89.7
15,CN1CC[C@@H](c2c(O)cc(O)c3c(=O)cc(-c4ccccc4Cl)oc23)[C@@H]1CO,-82.7
16,O=C(CCCCCCNC(=O)c1cnc(N(c2ccccc2)c2ccccc2)nc1)NO,-45.9
17,CCN(CC)CCNC(=O)c1c(C)[nH]c(/C=C2\C(=O)Nc3ccc(F)cc32)c1C,-99.2
18,CC(C)(C)c1nc(-c2cccc(NS(=O)(=O)c3c(F)cccc3F)c2F)c(-c2ccnc(N)n2)s1,-68.4
19,OC1(c2ccc(Cl)c(C(F)(F)F)c2)CCN(CCCC(c2ccc(F)cc2)c2ccc(F)cc2)CC1,-60.6

row,SMILES,cell viability activity [%]
1,C[C@@H](NCCCc1cccc(C(F)(F)F)c1)c1cccc2ccccc12,-41.7
2,CN(C)CCCC(=O)Nc1ccc(C(=O)Nc2cccc(Nc3ncc(Cl)c(-c4c[nH]c5ccccc45)n3)c2)cc1,-78.1
3,O=C1NC(=O)[C@@H](c2cn3c4c(cccc24)CCC3)[C@@H]1c1c[nH]c2ccccc12,-61.7
4,COc1ccc(NC(=O)c2ccc(-c3ccc(-c4noc(C)n4)cc3C)cc2)cc1N1CCN(C)CC1,-57.8
5,C=CC(=O)Nc1cc2c(Nc3ccc(F)c(Cl)c3)ncnc2cc1C#CC(C)(C)N1CCN(C)CC1,-86.1
6,CC1(C)CC[C@]2(C(=O)O)CC[C@]3(C)[C@H](C(=O)C=C4[C@@]5(C)C=C(C#N)C(=O)C(C)(C)[C@@H]5CC[C@]43C)[C@@H]2C1,-82.9
7,O=C(NOCC1CC1)c1ccc(F)c(F)c1Nc1ccc(I)cc1Cl,-77.6
8,Cc1ncc(-c2ccnc(Nc3ccc(S(C)(=O)=O)cc3)n2)n1C(C)C,-87.7
9,Oc1c(Cl)cc(Cl)c(Cl)c1Cc1c(O)c(Cl)cc(Cl)c1Cl,-40.9
10,Cn1cc(-c2[nH]c3cc(NC(=O)[C@H](N)C4CCCCC4)cc4c3c2C=NNC4=O)cn1,-79.1
11,CCN(CC)CC1CCN(c2ncc3ncnc(Nc4ccc(F)c(Cl)c4)c3n2)CC1,-16.4
12,COc1ccc(/C=C\c2cc(OC)c(OC)c(OC)c2)cc1O,-58.3
13,CNC(=O)Nc1ccc(-c2nc(N3CC4CCC(C3)O4)c3cnn(C4CCC5(CC4)OCCO5)c3n2)cc1,-19.4
14,CC(C)C[C@H](NC(=O)[C@H](Cc1ccccc1)NC(=O)c1cnccn1)B(O)O,-94.6
15,Clc1ccccc1CNCC1CCC(CNCc2ccccc2Cl)CC1 (stereo not given),-19.9
16,COC[C@H](NC(=O)c1cnc(C)s1)C(=O)N[C@@H](COC)C(=O)N[C@@H](Cc1ccccc1)C(=O)[C@@]1(C)CO1,-93.6
17,COCC[n+]1c2c(n(Cc3cnccn3)c1C)C(=O)c1ccccc1C2=O,-95.6
18,COc1ccc(-c2cc3nccn3c(Nc3ncccc3C(N)=O)n2)cc1OC,-32.6
